This is an account of results in PubChem BioAssay.

Experiment [1] can be described thus: growth inhibition of DIPG glioma cells, dose response, cell-based, SU-DIPG-XVII, MIPE5.0, CellTiter-Glo, qHTS (AID 1347060; cut-off not given, nearly all actives have AC50 up to about 26 µM;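 also: cells exposed to compound for 48 hours before viability readout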). The settings on record: SU-DIPG-XVII viability, CellTiter-Glo ATP luminescence. On the technique in general: Cellular ATP, detected with luciferase, serves as a proxy for viable cell number.
A short description of experiment [2]: growth inhibition of DIPG glioma cells, dose response, cell-based, SU-DIPG-XIII, MIPE4.0, CellTiter-Glo, qHTS (AID 1347061; cut-off not given, nearly all actives have AC50 up to about 37 µM;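 also: cells exposed to compound for 48 hours before readout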). The settings on record: SU-DIPG-XIII viability, CellTiter-Glo ATP luminescence.
Experiment [3] can be described thus: growth inhibition of DIPG glioma cells, dose response, cell-based, JHH-DIPG-1, MIPE4.0, CellTiter-Glo, qHTS (AID 1347062; cut-off not given, nearly all actives have AC50 up to about 27 µM;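 as to AC50: cells exposed to compound for two days before readout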). The settings on record: JHH-DIPG-1 viability, CellTiter-Glo ATP luminescence.
The nature of experiment [4]: growth inhibition of DIPG glioma cells, dose response, cell-based, SU-DIPG-IV, MIPE4.0, CellTiter-Glo, qHTS (AID 1347063; cut-off not given, nearly all actives have AC50 up to about 30 µM;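 also: compound exposure lasted 48 hours before the viability readout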). The settings on record: SU-DIPG-IV viability, CellTiter-Glo ATP luminescence.
A short description of experiment [5]: growth inhibition of DIPG glioma cells, dose response, cell-based, SU-DIPG-XIII, MIPE5.0, CellTiter-Glo, qHTS (AID 1347064; cut-off not given, nearly all actives have AC50 up to about 23 µM;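 as to AC50: cells exposed to compound for 48 hours before the viability read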). The settings on record: SU-DIPG-XIII viability, CellTiter-Glo ATP luminescence.
Experiment [6] in a line: viability loss in pontine glioma line – cell-based, SU-DIPG-XXV, MIPE5.0, CellTiter-Glo, qHTS, dose response (AID 1347065; cut-off not given, nearly all actives have AC50 up to about 26 µM;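 also: cells exposed to compound for 48 hours before ATP readout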). The note with it: CellTiter-Glo ATP luminescence.
The nature of experiment [7]: SU-DIPG-VI glioma cell viability, MIPE4.0 library, CellTiter-Glo luminescence, qHTS (AID 1347066; cut-off not given, nearly all actives have AC50 up to about 30 µM;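 also: cells exposed to compound for 48 hours before readout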). The note with it: CellTiter-Glo ATP luminescence.
A short description of experiment [8]: JHH-DIPG-1 glioma cell viability, MIPE5.0 library, CellTiter-Glo luminescence, qHTS (AID 1347067; cut-off not given, nearly all actives have AC50 up to about 26 µM;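 also: cells exposed to compound for 48 hours before readout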). The settings on record: JHH-DIPG-1 glioma viability, CellTiter-Glo ATP luminescence.
Experiment [9] in a line: sensitizers of A549 cells to miR-34 induction, primary screen, imaging, A549 dox-inducible miR-34, nuclei and caspase counts (AID 1347080;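 active = compounds whose cell count with miR-34 switched on is under 0.7 times the count with it off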). The note with it: A549 miR-34 inducible, Hoechst nuclei count, 48 h.
A short description of experiment [10]: survival rescue of mitochondrial mutant cells in low glucose, primary screen, MELAS cybrids, Rieske KO mouse fibroblasts, CellTiter-Glo (AID 1508586;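 active = mean z-score across replicates of 1.96 or higher in either the MELAS or the Rieske mutant cell line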;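 also: z relative to plate mean and SD of compound and empty wells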).
Experiment [11] can be described thus: modifiers of HSF1 nuclear foci, imaging, Selleck Cancer Library (AID 1347162; in the data active = plate-normalised HSF1 focus index below about 0.46). The settings on record: human cells, at 10 µM; SSMD: measured here: HSF1 foci SSMD mean; cell count: measured here: cell number; plate-normalised HSF1 focus index: stronger effect = lower value.
The nature of experiment [12]: ovarian cancer cell viability with rucaparib, profiling panel, oncology-focused library, rucaparib conditional (AID 1508598). The settings on record: patient-derived ovarian cancer cells, CellTiter-Glo viability, 144 h, stronger effect = lower value.
Setting [13] is: stronger effect = lower value, cell number ratio, induced over uninduced.
Where [14] appears, read: measured here: relative caspase fold change +Dox/-Dox.
The mark [15] stands for this setting: measured here: total cells with miR-34 induction, stronger effect = lower value.
Where [16] appears, read: measured here: total cells without miR-34 induction.
Setting [17] is: MELAS cybrid survival, CellTiter-Glo 48 h, stronger effect = higher value.
[18] abbreviates: Rieske KO mouse fibroblast survival, CellTiter-Glo 72 h.

“And” between values parts separate entries of the source, which are not always exact repeats. Identical values can stand only once. Inconclusive results are not listed. The source holds several records for some structures; these can differ, active in one and inactive in another. The source made the active and inactive calls.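 The calls were made as follows, unless noted: active = normalized viability below 100% at a tested concentration; inactive = the rest.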

`O=C(NOCC(O)CO)c1cc(Br)c(F)c(F)c1Nc1ccc(I)cc1F` (configuration not stated): the AC50 (as a rule, the concentration giving half of the maximal activity seen) was 2090 nM (active) in [1]; 2640 nM (active) in experiment [2]; 16600 nM (active) in [3]; 20900 nM (active) in experiment [4]; 1480 nM (active) in experiment [5]; 3720 nM (active) in experiment [6]. Further, the AC50 in experiment [8] was 468 nM (active). Also, the result in experiment [7] was inactive. The fold change is 1.01 (inactive) in experiment [9] (setting [13]) and 1.08 in experiment [9] (setting [14]). Moreover, the cell count was determined as 3740 in experiment [9] (setting [15]) and 3720 in experiment [9] (setting [16]). The z-score in experiment [10] (setting [17]) was -0.561 (inactive); in experiment [10] (setting [18]) it was -0.494.
On to `O=C(/C=C/c1ccc(/C=C/C(=O)Nc2ccc(C3=NCCN3)cc2)cc1)Nc1ccc(C2=NCCN2)cc1`, for which the AC50 in experiment [1] is 2350 nM (active). The molecule was classed as inactive in experiment [2], in experiment [3], in [4], in [5], in [6] and in [7]. Further, in experiment [8], the molecule was classed as inactive. Besides, the fold change in experiment [9] (setting [13]) is 1.13 (inactive); in experiment [9] (setting [14]), 1.21. Moreover, the figures for the cell count in [9] (setting [15]) and in [9] (setting [16]) were 6840 and 6050, respectively.
In the case of `CN1CCN(c2ccc3nc(-c4c(N)c5c(F)cccc5[nH]c4=O)[nH]c3c2)CC1`, the AC50 was 525 nM (active) in [1]; 2960 nM (active) in experiment [2]; 26400 nM (active) in experiment [3]; 23500 nM (active) in experiment [4]; 1050 nM (active) in experiment [5]; 468 nM (active) in experiment [6]. Moreover, the figures for the AC50 in experiment [7] and in experiment [8] were 20900 nM (active) and 11800 nM (active), respectively. Moreover, the fold change in experiment [9] (setting [13]) is 1.57 (inactive) and 1.08 (inactive); in experiment [9] (setting [14]), 0.308 and 0.757. In addition, the cell count in experiment [9] (setting [15]) was 744 and 794; in [9] (setting [16]), 472 and 732; in [11], 5510. Further, the SSMD in [11] was -9.43. For the same molecule, the plate-normalised HSF1 focus index in [11] is 0.516 (inactive). Also, the z-score in experiment [10] (setting [17]) was 3.68 (active) and -0.215 (inactive); in [10] (setting [18]) it was -0.494 and -0.354. The viability (as a rule, a read-out of living cells in per cent, often relative to untreated cells) in [12] (at 0.000305 µM, OCI-C5x cells, with rucaparib 10 µM, 100% = cells with rucaparib alone) was 112% (inactive); in experiment [12] (at 0.000305 µM, OCI-C5x cells, without rucaparib), 107% (inactive); in experiment [12] (at 0.000305 µM, OCI-P5x cells, with rucaparib 20 µM, 100% = cells with rucaparib alone), 123% (inactive); in experiment [12] (at 0.000305 µM, OCI-P5x cells, without rucaparib) it was 105% (inactive); in experiment [12] (at 0.00122 µM, OCI-C5x cells, with rucaparib 10 µM, 100% = cells with rucaparib alone) it was 111% (inactive); in experiment [12] (at 0.00122 µM, OCI-C5x cells, without rucaparib), 104% (inactive). Besides, the viability in [12] (at 0.00122 µM, OCI-P5x cells, with rucaparib 20 µM, 100% = cells with rucaparib alone) is 118% (inactive); in experiment [12] (at 0.00122 µM, OCI-P5x cells, without rucaparib) it was 107% (inactive); in experiment [12] (at 0.00488 µM, OCI-C5x cells, with rucaparib 10 µM, 100% = cells with rucaparib alone), 121% (inactive); in experiment [12] (at 0.00488 µM, OCI-C5x cells, without rucaparib) it was 115% (inactive); in experiment [12] (at 0.00488 µM, OCI-P5x cells, with rucaparib 20 µM, 100% = cells with rucaparib alone), 136% (inactive); in [12] (at 0.00488 µM, OCI-P5x cells, without rucaparib), 109% (inactive). In addition, the viability in experiment [12] (at 0.0195 µM, OCI-C5x cells, with rucaparib 10 µM, 100% = cells with rucaparib alone) was 104% (inactive); in experiment [12] (at 0.0195 µM, OCI-C5x cells, without rucaparib), 112% (inactive); in experiment [12] (at 0.0195 µM, OCI-P5x cells, with rucaparib 20 µM, 100% = cells with rucaparib alone), 99.7% (active); in experiment [12] (at 0.0195 µM, OCI-P5x cells, without rucaparib), 76.1% (active); in experiment [12] (at 0.0781 µM, OCI-C5x cells, with rucaparib 10 µM, 100% = cells with rucaparib alone), 118% (inactive); in [12] (at 0.0781 µM, OCI-C5x cells, without rucaparib) it was 143% (inactive). Further, the viability in experiment [12] (at 0.0781 µM, OCI-P5x cells, with rucaparib 20 µM, 100% = cells with rucaparib alone) was 133% (inactive); in experiment [12] (at 0.0781 µM, OCI-P5x cells, without rucaparib), 107% (inactive); in experiment [12] (at 0.313 µM, OCI-C5x cells, with rucaparib 10 µM, 100% = cells with rucaparib alone) it was 125% (inactive); in experiment [12] (at 0.313 µM, OCI-C5x cells, without rucaparib), 119% (inactive); in experiment [12] (at 0.313 µM, OCI-P5x cells, with rucaparib 20 µM, 100% = cells with rucaparib alone) it was 129% (inactive); in [12] (at 0.313 µM, OCI-P5x cells, without rucaparib), 104% (inactive). Besides, the viability in experiment [12] (at 1.25 µM, OCI-C5x cells, with rucaparib 10 µM, 100% = cells with rucaparib alone) is 148% (inactive); in [12] (at 1.25 µM, OCI-C5x cells, without rucaparib) it was 127% (inactive); in experiment [12] (at 1.25 µM, OCI-P5x cells, with rucaparib 20 µM, 100% = cells with rucaparib alone), 123% (inactive); in experiment [12] (at 1.25 µM, OCI-P5x cells, without rucaparib), 90.6% (active); in experiment [12] (at 5 µM, OCI-C5x cells, with rucaparib 10 µM, 100% = cells with rucaparib alone) it was 3.71% (active); in experiment [12] (at 5 µM, OCI-C5x cells, without rucaparib), 73% (active). Besides, the viability was 42.5% (active) in experiment [12] (at 5 µM, OCI-P5x cells, with rucaparib 20 µM, 100% = cells with rucaparib alone) and 50% (active) in experiment [12] (at 5 µM, OCI-P5x cells, without rucaparib).
In the case of `CC(C)n1nc(-c2cc3cc(O)ccc3[nH]2)c2c(N)ncnc21`, the AC50 in experiment [1] was 2630 nM (active); in experiment [2] it was 18700 nM (active); in experiment [3] it was 9350 nM (active); in experiment [4], 148 nM (active); in experiment [5], 1660 nM (active); in experiment [6] it was 742 nM (active). Besides, the AC50 in [7] was 20900 nM (active); in experiment [8] it was 2630 nM (active). The fold change in experiment [9] (setting [13]) was 0.892 (inactive); in experiment [9] (setting [14]) it was 1.11. Also, the figures for the cell count in [9] (setting [15]) and in experiment [9] (setting [16]) were 1620 and 1820, respectively. The z-score was 5.6 (active) in experiment [10] (setting [17]) and -2.66 in experiment [10] (setting [18]).
Turning to `O=C1c2ccccc2-[n+]2ccc3c([nH]c4ccccc43)c21`, the half-maximal activity concentration (AC50) in experiment [1] is 2350 nM (active); in experiment [2], 2640 nM (active); in experiment [3], 743 nM (active); in experiment [4] it was 2090 nM (active); in experiment [5], 2350 nM (active); in experiment [6] it was 2630 nM (active). For the same molecule, the results for the AC50 in experiment [7] and in experiment [8] were 1660 nM (active) and 2350 nM (active), respectively.
